Experimental findings from PubChem BioAssay (NCI) are described below.

About 83,000 compounds went through this panel and 20% of them were active in at least one assay; those are over-represented in the sample as a whole.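 Assay: single dose, 48 h. Readout: percent growth (0 = no net growth; negative = cell death). Active: <10.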 A number with no mark means an inactive call. The source made the active and inactive calls.

Test systems include SK-MEL-2 melanoma; SN12C renal; UO-31 renal; TK-10 renal; ACHN renal; CAKI-1 renal; A498 renal; CCRF-CEM leukemia; MOLT-4 leukemia.
Test in all cases: NCI-60 one-dose screen, 48 h (100 = growth as untreated, 0 = no growth, -100 = all killed)
What all share (conditions): 10 µM

On to `CCCCCCCCCCCCCCCCCBr`, for which the growth in the test with SK-MEL-2 melanoma is 108%; in the test with SN12C renal, 98.9%; in the test with UO-31 renal it was 91.4%; in the test with TK-10 renal, 108%; in the test on ACHN renal, 102%; in the test with CAKI-1 renal, 97.2%. In addition, the figures for the growth in the test with A498 renal, in the test on CCRF-CEM leukemia and in the test with MOLT-4 leukemia were 64.1%, 94.4% and 96%, respectively.

`COc1ccc(-c2nc(-c3ccccc3)c(-c3ccccc3)[nH]2)cc1OC1CCCC1`: the growth in the test with SK-MEL-2 melanoma is 66.2%; in the test with SN12C renal it was 62.5%; in the test with UO-31 renal, 67.4%; in the test with TK-10 renal, 88.4%; in the test on ACHN renal, 54.4%; with CAKI-1 renal it was 71%. Further, the growth in the test on A498 renal was -9.35% (active); with CCRF-CEM leukemia it was 50.7%; with MOLT-4 leukemia, 40.8%.

For `O=C(Nc1cccc(F)c1)Nc1cccc(Cl)c1`, the growth is 101% in the test with SK-MEL-2 melanoma; 87.4% in the test on SN12C renal; 87.1% in the test with UO-31 renal; 116% in the test with TK-10 renal; 88.1% in the test with ACHN renal; 88.8% with CAKI-1 renal. The growth is 36.7% in the test with A498 renal, 84.4% with CCRF-CEM leukemia and 4.94% (active) in the test with MOLT-4 leukemia.

With `COc1ccc(S(=O)(=O)Nc2ccc(OCc3nnc(-c4ccc(Cl)cc4)o3)c(F)c2)cc1`, the growth with SK-MEL-2 melanoma is 40.6%; in the test on SN12C renal, 68.1%; with UO-31 renal, 51.3%; in the test with TK-10 renal, 57.6%; in the test on ACHN renal, 56.6%; in the test with CAKI-1 renal it was 54.6%. Moreover, the growth with A498 renal was 47%; in the test on CCRF-CEM leukemia, 54.5%; in the test on MOLT-4 leukemia, 36%.

Turning to `CC(=O)OCC(COC(C)=O)(COC(C)=O)COC(C)=O`, the growth in the test on SK-MEL-2 melanoma was 101%; with SN12C renal it was 108%; with UO-31 renal it was 84.7%; with TK-10 renal it was 108%; with ACHN renal it was 110%; with CAKI-1 renal, 103%. Moreover, the growth in the test on A498 renal is 73.4%; with CCRF-CEM leukemia, 103%; in the test with MOLT-4 leukemia, 93.5%.

As to `CN1CCN(c2nc(-c3cccnc3)nc3sc4c(c23)CCCCCC4)CC1`, the growth in the test with SK-MEL-2 melanoma was 114%; in the test on SN12C renal, 90.8%; with UO-31 renal, 75%; in the test on TK-10 renal it was 108%; with ACHN renal, 89.6%; in the test with CAKI-1 renal it was 86.7%. Moreover, the values for the growth in the test with A498 renal, in the test on CCRF-CEM leukemia and in the test on MOLT-4 leukemia were 99.3%, 92.4% and 39.6%, respectively.

In the case of `O=C(NCCCl)c1cc(Cl)cc(Cl)c1`, the growth was 117% in the test with SK-MEL-2 melanoma; 97% in the test on SN12C renal; 84% with UO-31 renal; 117% in the test with TK-10 renal; 107% in the test with ACHN renal; 96.8% in the test on CAKI-1 renal. Besides, the growth is 80.9% in the test with A498 renal, 97.2% in the test with CCRF-CEM leukemia and 105% in the test with MOLT-4 leukemia.

Regarding `Cc1ccc2nc(-c3ccc(OCC(=O)N=Nc4c(O)[nH]c5ccccc45)cc3)[nH]c2c1`, the growth is 104% with SK-MEL-2 melanoma; 57.3% in the test with SN12C renal; 96.1% with UO-31 renal; 103% in the test with TK-10 renal; 95.6% in the test with ACHN renal; 93.4% in the test on CAKI-1 renal. The growth is 93.2% in the test with A498 renal, 9.27% (active) with CCRF-CEM leukemia and 39.6% with MOLT-4 leukemia.

Take `O=C(c1ccc(Cl)cc1)c1no[n+]([O-])c1C(=O)c1ccc(Cl)cc1`: the growth with SK-MEL-2 melanoma is 92%; with SN12C renal, 86.4%; with UO-31 renal it was -94.9% (active); with TK-10 renal it was 84.1%; in the test with ACHN renal it was 39.7%; with CAKI-1 renal it was -68.6% (active). The growth in the test with A498 renal is 106%; with CCRF-CEM leukemia it was -51.6% (active); in the test with MOLT-4 leukemia it was 68.2%.

As to `COc1ccc(-c2cc(=O)n(-c3nc4ccccc4[nH]3)[nH]2)cc1OC`, the growth with SK-MEL-2 melanoma was 51%; in the test on SN12C renal it was 75%; in the test with UO-31 renal, 56.1%; with TK-10 renal, 93.9%; with ACHN renal, 57.6%; in the test on CAKI-1 renal, 38.7%. Besides, the growth in the test on A498 renal is 30.9%; with CCRF-CEM leukemia, -4.05% (active); in the test on MOLT-4 leukemia, -32% (active).

For `CC(=O)c1c(O)cc2c3c1OC(C)(C)C1CCC(C)(CC31)O2` (stereo not given), the growth with SK-MEL-2 melanoma is 99.2%; in the test with SN12C renal, 99.6%; with UO-31 renal, 77.8%; with TK-10 renal, 110%; in the test with ACHN renal, 95.1%; in the test on CAKI-1 renal, 89.5%. Also, the growth was 76% in the test on A498 renal, 106% with CCRF-CEM leukemia and 78.9% in the test on MOLT-4 leukemia.

`COc1ccc2nc(-c3ccccc3)cc(C(C)=O)c2c1`: the growth in the test on SK-MEL-2 melanoma was 96.6%; in the test with SN12C renal it was 94.9%; in the test with UO-31 renal, 73.8%; with TK-10 renal, 89.7%; with ACHN renal, 97.7%; in the test on CAKI-1 renal it was 87.9%. Moreover, the growth is 74.8% with A498 renal, 91.2% in the test on CCRF-CEM leukemia and 73.1% in the test with MOLT-4 leukemia.

Turning to `COc1cc(OC)cc(-c2ccc(-c3ccc(C(=N)N)cn3)o2)c1`, the growth was -76.8% (active) with SK-MEL-2 melanoma; -50.5% (active) in the test with SN12C renal; -33.9% (active) with UO-31 renal; 0.358% (active) in the test on TK-10 renal; 1.34% (active) in the test on ACHN renal; 16.1% with CAKI-1 renal. Further, the growth is 44.1% in the test on A498 renal, -25.6% (active) in the test on CCRF-CEM leukemia and -41.9% (active) in the test on MOLT-4 leukemia.

For `Nc1nc(SCC#CCCl)c2[nH]cnc2n1`, the growth with SK-MEL-2 melanoma is 57.2%; with SN12C renal it was 44.8%; with UO-31 renal it was -6.63% (active); in the test with TK-10 renal it was 37%; in the test on ACHN renal it was 44%; in the test on CAKI-1 renal it was 9.59% (active). Further, the results for the growth with A498 renal, in the test with CCRF-CEM leukemia and with MOLT-4 leukemia were 53.8%, 23.3% and 35.8%, respectively.

Take `Cc1cc(Cl)ccc1Nc1nc(C(F)(F)F)ccc1C(=O)N/N=C/c1ccccc1Cl`: the growth in the test with SK-MEL-2 melanoma is 19.2%; in the test with SN12C renal, 19.6%; in the test with UO-31 renal it was 7.23% (active); in the test with TK-10 renal, 19%; in the test with ACHN renal, 16%; with CAKI-1 renal, 5.28% (active). The values for the growth in the test on A498 renal, in the test with CCRF-CEM leukemia and in the test with MOLT-4 leukemia were 21.8%, 14.7% and 41.2%, respectively.
